Here are results for 5 molecules from ChEMBL document CHEMBL3988442, “University of Dundee, Small-Polar-MMV Screening Library” (2021).

Holding throughout (parameters): scale not given: direction of the effect not stated beside the values
In assay [1] the target is Protein translocase subunit SecA (Escherichia coli (strain K12)) (UniProt P10408). Kind of assay: Assay to Identify E. coli SecA ATPase Inhibitors. Conditions: 30 µM. The assay is classed as functional.
For assay [2], the target named is T1, Ubiquitin-activating enzyme e1, putative (Leishmania donovani (strain BPK282A1)) (UniProt E9BSI1).
T1 sequence (whole entry): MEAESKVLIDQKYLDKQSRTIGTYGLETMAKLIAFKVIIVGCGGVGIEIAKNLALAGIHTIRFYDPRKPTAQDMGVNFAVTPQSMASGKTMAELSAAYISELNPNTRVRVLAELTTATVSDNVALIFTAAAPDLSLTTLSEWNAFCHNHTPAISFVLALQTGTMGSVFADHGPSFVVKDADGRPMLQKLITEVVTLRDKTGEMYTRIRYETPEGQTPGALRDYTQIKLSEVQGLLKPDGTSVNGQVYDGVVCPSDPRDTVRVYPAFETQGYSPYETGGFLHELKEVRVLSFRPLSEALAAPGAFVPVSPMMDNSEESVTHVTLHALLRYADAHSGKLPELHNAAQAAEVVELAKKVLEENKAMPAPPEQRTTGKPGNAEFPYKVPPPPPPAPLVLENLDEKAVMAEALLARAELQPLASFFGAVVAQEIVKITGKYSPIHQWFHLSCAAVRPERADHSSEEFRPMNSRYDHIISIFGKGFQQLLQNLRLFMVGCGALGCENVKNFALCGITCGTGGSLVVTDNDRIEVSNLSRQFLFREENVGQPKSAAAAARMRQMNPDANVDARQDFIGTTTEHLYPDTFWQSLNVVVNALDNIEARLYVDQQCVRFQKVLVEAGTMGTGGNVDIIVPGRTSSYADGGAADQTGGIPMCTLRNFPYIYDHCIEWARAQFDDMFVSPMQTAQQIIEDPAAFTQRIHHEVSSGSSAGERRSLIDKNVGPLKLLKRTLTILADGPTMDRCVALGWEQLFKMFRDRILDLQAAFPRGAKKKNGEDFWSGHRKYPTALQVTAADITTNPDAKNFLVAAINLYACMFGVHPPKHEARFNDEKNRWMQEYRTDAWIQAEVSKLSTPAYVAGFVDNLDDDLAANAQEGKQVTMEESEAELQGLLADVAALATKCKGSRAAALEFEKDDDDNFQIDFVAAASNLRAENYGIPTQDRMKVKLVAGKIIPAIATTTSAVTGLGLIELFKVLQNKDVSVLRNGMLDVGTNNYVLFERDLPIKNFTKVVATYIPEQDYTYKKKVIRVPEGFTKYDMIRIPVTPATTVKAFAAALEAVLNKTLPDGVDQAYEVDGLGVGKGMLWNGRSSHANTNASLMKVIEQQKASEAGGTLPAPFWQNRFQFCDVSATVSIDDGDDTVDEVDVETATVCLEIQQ
The assay is described as follows: Leishmania donovani Ubiquitin Activating Enzyme (LdE1). Conditions: 30 µM. Type of assay: functional.

The target in assay [3] is T2, Aspartate--tRNA(Asp/Asn) ligase (Mycobacterium tuberculosis (strain ATCC 25618 / H37Rv)) (UniProt P9WFW3). Also: in the data most compounds retested in dose-response had high values.
T2 sequence (whole entry): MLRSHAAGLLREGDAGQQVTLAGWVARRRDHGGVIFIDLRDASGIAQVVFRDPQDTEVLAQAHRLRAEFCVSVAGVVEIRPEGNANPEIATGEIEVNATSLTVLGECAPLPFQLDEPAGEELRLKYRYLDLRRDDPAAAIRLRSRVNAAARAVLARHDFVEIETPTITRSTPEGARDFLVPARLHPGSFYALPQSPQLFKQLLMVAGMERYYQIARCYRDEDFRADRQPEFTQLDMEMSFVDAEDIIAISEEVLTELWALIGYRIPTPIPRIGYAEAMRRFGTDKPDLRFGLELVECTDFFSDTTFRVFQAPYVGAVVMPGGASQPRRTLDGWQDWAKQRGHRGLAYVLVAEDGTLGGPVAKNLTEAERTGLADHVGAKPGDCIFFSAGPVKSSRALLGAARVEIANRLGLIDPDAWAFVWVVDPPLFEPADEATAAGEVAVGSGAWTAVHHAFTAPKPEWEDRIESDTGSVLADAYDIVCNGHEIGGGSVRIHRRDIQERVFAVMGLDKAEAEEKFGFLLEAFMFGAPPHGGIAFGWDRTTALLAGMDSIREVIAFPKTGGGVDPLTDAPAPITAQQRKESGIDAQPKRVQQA
The assay is described as follows: Assay for Asp RNA synthetase-1 from Mycobacterium tuberculosis. Type of assay: functional. The note with it: 30 µM.

Assay [4] has as its target AMP-activated protein kinase, AMPK (Homo sapiens) (UniProt P54646+O43741+P54619+Q9UGJ0+Q9Y478+Q13131+Q9UGI9). Kind of assay: AMP-dependent Kinase enzyme assay. An in vitro enzyme assay that detects ADP turnover that is directly proportional to AMPK activity. This uses naive AMPK that is activated during the assay with MK-8722. Type of assay: functional. The note with it: 30 µM.

The target in assay [5] is Sialic acid-binding Ig-like lectin 9 (Homo sapiens) (UniProt Q9Y336). The assay is described as follows: Hs-Siglec9 ALPHAscreen SOP 20170721. Conditions: 10 µM. (In general: In Alpha technology, singlet oxygen from a donor bead excites a nearby acceptor bead.)
The subject of the next assay is Trypanosoma cruzi. Kind of assay: Trypanosoma cruzi phosphomannomutase and mannose-1-phosphate guanylyltransferase assay. Conditions: 10 µM. The assay is classed as functional.
In assay [6] the target is T3, Arginase-2, mitochondrial (Homo sapiens) (UniProt P78540).
T3 sequence (whole entry): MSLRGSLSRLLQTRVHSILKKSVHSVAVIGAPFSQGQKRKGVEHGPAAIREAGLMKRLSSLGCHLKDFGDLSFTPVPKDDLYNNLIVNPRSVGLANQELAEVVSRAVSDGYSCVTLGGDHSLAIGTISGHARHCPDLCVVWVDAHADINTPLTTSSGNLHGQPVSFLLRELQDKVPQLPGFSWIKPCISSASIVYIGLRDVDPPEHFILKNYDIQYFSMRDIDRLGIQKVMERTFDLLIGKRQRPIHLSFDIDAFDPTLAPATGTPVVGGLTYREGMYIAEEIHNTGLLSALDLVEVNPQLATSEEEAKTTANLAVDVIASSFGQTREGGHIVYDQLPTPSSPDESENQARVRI
Kind of assay: in vitro enzyme assay to detect the production of urea directly proportional to the activity of Arginase II. Also: in the data most compounds retested in dose-response had high values. The assay is classed as functional. Conditions: 33.3 µM.

Assay [7] has as its target T4, Proteasome subunit beta (Trypanosoma cruzi) (UniProt O96673).
T4 sequence (whole entry): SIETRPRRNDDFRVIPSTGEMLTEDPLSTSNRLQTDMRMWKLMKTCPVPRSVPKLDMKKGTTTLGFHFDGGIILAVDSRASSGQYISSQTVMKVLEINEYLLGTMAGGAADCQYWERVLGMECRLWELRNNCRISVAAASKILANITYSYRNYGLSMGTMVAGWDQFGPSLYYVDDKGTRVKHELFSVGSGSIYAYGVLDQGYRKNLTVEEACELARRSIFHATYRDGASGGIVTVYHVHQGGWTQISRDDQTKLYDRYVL
The assay is described as follows: Trypanosoma cruzi proteasome chymotrypsin-like activity (TcProtChymo) assay. Also: in the data most compounds retested in dose-response had high values. The assay is classed as functional. Conditions: 9.37 µM.

For a further assay, the species on record is Homo sapiens. The assay is described as follows: To identify inhibition of the IFN signalling (Jak-Stat) pathway via expression of an eGFP reporter gene under the control of an IFN-stimulated response element (ISRE) containing MxA promoter. Type of assay: functional. Conditions: 30 µM. A general note: Reporter assays use an easily measured gene product as a stand-in for the process of interest.

Assay [8] has as its target Shiga toxin 2 (Escherichia coli O157:H7) (UniProt P09385+P09386). The assay is described as follows: E. coli 0.157:H7 Shiga Toxin SOP - stx2 screening assay. The assay is classed as functional. Conditions: 30 µM.
In assay [9] the target is T5, Tyrosyl-tRNA synthetase, putative (Trypanosoma cruzi (strain CL Brener)) (UniProt Q4DSP6).
T5 sequence (whole entry): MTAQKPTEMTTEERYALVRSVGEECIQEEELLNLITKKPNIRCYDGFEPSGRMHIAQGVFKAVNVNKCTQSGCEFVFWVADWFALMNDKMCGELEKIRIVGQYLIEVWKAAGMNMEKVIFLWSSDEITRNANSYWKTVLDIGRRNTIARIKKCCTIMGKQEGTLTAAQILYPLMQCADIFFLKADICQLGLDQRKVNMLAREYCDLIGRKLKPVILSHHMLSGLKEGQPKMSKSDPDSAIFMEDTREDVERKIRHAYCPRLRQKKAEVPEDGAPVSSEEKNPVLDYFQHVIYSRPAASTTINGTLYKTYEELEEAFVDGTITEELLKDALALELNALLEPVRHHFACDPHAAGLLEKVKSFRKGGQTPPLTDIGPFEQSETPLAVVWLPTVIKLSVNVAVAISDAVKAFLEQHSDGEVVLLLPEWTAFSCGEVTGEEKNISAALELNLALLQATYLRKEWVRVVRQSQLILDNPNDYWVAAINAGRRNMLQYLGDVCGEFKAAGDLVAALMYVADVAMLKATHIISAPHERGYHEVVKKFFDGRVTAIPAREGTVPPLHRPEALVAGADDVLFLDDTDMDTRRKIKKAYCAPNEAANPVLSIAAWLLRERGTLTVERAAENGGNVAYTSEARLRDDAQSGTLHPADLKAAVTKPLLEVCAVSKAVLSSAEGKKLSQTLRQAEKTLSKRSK
The assay is described as follows: Trypanosoma cruzi tyrosyl tRNA synthetase (TcYRS) _High Tyrosine SOP. Also: in the data most compounds retested in dose-response had high values. Type of assay: functional. Conditions: 30 µM.

Assay [10] has as its target T5, Tyrosyl-tRNA synthetase, putative (Trypanosoma cruzi (strain CL Brener)). The assay is described as follows: Trypanosoma cruzi tyrosyl tRNA synthetase (TcYRS) SOP. Type of assay: functional. The note with it: 30 µM.
The target of assay [11] is Chromo domain-containing protein 1 (Saccharomyces cerevisiae (strain ATCC 204508 / S288c) (Baker's yeast)) (UniProt P32657). Kind of assay: ScCHD-1 Enzyme Inhibition Assay. Also: in the data most compounds retested in dose-response had high values. The note with it: 30 µM. Type of assay: functional.

For some assays here: Potency and affinity values are given separately.

Sequence of Chromo domain-containing protein 1 (Saccharomyces cerevisiae (strain ATCC 204508 / S288c) (Baker's yeast)) (P32657 whole entry, the tested form may be a part): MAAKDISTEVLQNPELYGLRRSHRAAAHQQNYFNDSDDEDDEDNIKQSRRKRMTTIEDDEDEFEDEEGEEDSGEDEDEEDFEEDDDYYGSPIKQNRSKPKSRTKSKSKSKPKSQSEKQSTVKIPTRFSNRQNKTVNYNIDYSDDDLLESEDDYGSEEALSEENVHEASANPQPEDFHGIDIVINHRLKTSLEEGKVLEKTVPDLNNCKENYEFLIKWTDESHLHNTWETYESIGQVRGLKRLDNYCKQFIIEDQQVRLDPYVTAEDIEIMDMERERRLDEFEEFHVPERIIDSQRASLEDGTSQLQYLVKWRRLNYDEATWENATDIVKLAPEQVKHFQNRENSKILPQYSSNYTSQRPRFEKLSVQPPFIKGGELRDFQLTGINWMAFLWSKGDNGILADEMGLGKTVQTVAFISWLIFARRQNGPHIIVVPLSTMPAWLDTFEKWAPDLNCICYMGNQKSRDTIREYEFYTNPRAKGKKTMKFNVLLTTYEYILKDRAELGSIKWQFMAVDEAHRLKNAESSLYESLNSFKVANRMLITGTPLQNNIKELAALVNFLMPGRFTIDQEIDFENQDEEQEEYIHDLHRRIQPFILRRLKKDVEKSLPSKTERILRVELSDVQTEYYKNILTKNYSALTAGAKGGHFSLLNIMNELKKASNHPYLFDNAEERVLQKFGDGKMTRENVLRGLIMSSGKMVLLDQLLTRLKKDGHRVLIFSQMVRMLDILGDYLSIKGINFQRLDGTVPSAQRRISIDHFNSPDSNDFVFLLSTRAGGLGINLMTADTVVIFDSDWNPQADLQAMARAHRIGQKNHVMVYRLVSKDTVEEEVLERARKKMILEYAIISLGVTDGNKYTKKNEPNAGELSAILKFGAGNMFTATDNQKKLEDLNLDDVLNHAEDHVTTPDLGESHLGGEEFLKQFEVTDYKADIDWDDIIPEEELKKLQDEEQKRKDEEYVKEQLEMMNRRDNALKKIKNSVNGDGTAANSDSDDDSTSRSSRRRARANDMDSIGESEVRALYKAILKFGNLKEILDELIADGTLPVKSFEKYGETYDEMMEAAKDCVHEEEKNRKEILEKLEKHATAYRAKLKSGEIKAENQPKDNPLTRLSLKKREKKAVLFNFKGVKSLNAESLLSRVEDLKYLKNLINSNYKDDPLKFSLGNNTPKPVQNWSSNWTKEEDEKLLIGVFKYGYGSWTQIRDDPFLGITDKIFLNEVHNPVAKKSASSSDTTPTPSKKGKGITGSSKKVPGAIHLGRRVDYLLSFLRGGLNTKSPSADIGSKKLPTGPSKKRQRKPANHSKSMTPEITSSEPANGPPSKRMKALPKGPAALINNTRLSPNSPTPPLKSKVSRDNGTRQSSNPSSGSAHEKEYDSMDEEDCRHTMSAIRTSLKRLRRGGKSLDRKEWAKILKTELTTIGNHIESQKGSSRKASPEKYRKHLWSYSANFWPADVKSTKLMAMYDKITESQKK
Sequence of Protein translocase subunit SecA (Escherichia coli (strain K12)) (P10408 whole entry): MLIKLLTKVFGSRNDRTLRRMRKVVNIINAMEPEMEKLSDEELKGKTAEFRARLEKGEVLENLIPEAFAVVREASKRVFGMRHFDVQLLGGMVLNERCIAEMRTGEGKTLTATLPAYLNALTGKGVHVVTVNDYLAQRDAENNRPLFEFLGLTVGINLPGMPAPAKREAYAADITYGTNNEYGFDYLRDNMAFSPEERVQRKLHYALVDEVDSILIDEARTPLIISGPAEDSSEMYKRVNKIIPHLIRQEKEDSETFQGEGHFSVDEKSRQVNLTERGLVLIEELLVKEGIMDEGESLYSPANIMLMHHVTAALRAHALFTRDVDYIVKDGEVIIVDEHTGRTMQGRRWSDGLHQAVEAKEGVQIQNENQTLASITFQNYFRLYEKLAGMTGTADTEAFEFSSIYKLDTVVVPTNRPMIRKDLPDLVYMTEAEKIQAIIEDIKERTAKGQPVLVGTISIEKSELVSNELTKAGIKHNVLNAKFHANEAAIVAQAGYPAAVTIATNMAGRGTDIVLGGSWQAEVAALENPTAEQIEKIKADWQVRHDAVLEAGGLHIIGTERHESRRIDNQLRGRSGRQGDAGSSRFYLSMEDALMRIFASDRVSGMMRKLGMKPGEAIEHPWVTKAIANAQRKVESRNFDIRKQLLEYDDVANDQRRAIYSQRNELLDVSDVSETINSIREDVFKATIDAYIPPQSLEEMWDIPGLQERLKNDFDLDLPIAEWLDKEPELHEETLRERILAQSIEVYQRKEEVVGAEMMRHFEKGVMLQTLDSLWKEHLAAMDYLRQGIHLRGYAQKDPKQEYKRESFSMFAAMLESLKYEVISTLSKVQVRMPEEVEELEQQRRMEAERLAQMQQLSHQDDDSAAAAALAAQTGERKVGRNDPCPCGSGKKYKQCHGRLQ
Sequence of Sialic acid-binding Ig-like lectin 9 (Homo sapiens) (Q9Y336 whole entry): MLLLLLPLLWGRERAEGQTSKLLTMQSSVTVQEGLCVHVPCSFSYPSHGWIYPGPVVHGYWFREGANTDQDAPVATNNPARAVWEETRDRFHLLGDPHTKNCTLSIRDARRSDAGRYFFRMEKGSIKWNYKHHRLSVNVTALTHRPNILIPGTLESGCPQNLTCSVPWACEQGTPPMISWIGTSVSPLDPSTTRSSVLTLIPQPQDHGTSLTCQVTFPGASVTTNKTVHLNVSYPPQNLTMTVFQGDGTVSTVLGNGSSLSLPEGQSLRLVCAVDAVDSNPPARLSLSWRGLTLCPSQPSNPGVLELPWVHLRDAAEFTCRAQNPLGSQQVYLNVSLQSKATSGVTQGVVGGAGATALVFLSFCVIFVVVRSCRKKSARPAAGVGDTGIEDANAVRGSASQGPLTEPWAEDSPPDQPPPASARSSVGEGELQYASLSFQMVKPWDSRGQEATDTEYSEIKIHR

As for `Cc1n[nH]c2c1C(c1ccsc1)SCC(=O)N2` (stereo not given), the Percent Effect in assay [1] is 0.859%; in [2], 15.6%; in assay [3], 6.57%; in assay [4] it was 7.18%; in assay [5] it was -13.4%; in the assay with Trypanosoma cruzi, -4.24%. In addition, the Percent Effect is 0.645% in assay [6]; 16% in [7]; 19.9% in the assay listed under Homo sapiens; 1.07% in assay [8]; 5.29% in assay [9]; 6.41% in assay [10]. Further, the Percent Effect in assay [11] was -7.85%.

For the molecule `O=C([C@H]1C[C@H]2OCC[C@H]2N(Cc2ccncc2)C1)N1CCCCO1`, the Percent Effect in [1] is -5.42%; in assay [2], 18.7%; in assay [3] it was 0.349%; in assay [4], -3.96%; in [5] it was -0.793%; in the assay on Trypanosoma cruzi, 5.6%. The Percent Effect in assay [6] is -46.4%; in assay [7], 15.9%; in the assay listed under Homo sapiens it was -2.86%; in assay [8], -11.8%; in assay [9], 8.33%; in assay [10], 25%. Further, in assay [11], the Percent Effect was -6.46%.

Regarding `O=C(NC[C@]12COC[C@H]1CN(Cc1ccncc1)C2)c1ccco1`, the Percent Effect in assay [1] is -2.11%; in [2] it was 13.3%; in [3], -0.368%; in assay [4] it was 7.09%; in assay [5] it was 2.99%; with Trypanosoma cruzi, -2.17%. The Percent Effect in [6] was 4.43%; in assay [7], 12.8%; in the assay listed under Homo sapiens, 7.74%; in [8], -4.6%; in [9], 10.6%; in assay [10], 21.8%. The Percent Effect in [11] was -2.5%.

As for `Cc1ccccc1CC(C)NCc1c(C)nn(C)c1N1CCOCC1` (stereo not given), the Percent Effect was -3.17% in assay [1]; -1.39% in [2]; -4.34% in [3]; -1.27% in assay [4]; -1.05% in assay [5]; 5.93% in the assay with Trypanosoma cruzi. For the same molecule, the Percent Effect is -2.21% in [6]; 2.46% in assay [7]; -20.6% in the assay listed under Homo sapiens; 16.3% in assay [8]; 3.16% in assay [9]; 2.56% in [10]. In addition, the Percent Effect in [11] was 102%.

As for `CCN1C[C@H]2[C@@H](C1)N(S(=O)(=O)c1cccnc1)CC[C@H]2OC`, the Percent Effect was -0.0411% in assay [1]; 5.33% in assay [2]; 1.49% in [3]; 5.24% in assay [4]; -6.52% in [5]; -5.91% with Trypanosoma cruzi. Besides, the Percent Effect in assay [6] is -2.56%; in assay [7], 4.49%; in the assay filed under Homo sapiens, 14.5%; in [8], -25%; in [9] it was -3.19%; in [10] it was -3.85%. The Percent Effect in assay [11] was -1.11%.
